Test results taken from PubChem BioAssay (NCI).
The panel holds about 79,000 compounds, 15% with a hit somewhere; the sample as a whole holds those more often. The source made the active and inactive calls. Rule as the data show it: active = growth inhibition above about 70%; inactive = the rest.

What was measured:
[1] = NCI Yeast Anticancer Drug Screen. Data for the rad50 strain (AID 155);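 also: 0% = growth of vehicle-only cultures of the same strain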; settings: S. cerevisiae rad50 strain growth inhibition; at 50.0 µM; active compounds read high
Method in brief: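 Genetically altered yeast (DNA repair pathway); compound treatment; growth inhibition vs vehicle ctrl.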

[2] = NCI Yeast Anticancer Drug Screen. Data for the mec2-1 strain (AID 157); settings: S. cerevisiae mec2-1 strain, at 50.0 µM, active compounds read high
Method in brief: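 Readout is yeast growth inhibition, normalised to vehicle-treated controls, in the mec2-1 strain exposed to compound.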

[3] = NCI Yeast Anticancer Drug Screen. Data for the sgs1 mgt1 strain (AID 161);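 also: 0% = growth of cultures given vehicle only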; settings: S. cerevisiae sgs1 mgt1 strain, at 50.0 µM, active compounds read high
Method in brief: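 This yeast growth screen uses a strain with defined DNA-repair lesions; compound-treated growth is compared with vehicle-treated growth.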

[4] = NCI Yeast Anticancer Drug Screen. Data for the cln2 rad14 strain (AID 165);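 also: 0% = growth equal to vehicle treated cultures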; settings: S. cerevisiae cln2 rad14 strain, at 50.0 µM, active compounds read high
Method in brief: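 Relative to vehicle controls, growth inhibition of compound-treated cln2 rad14 yeast was recorded.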

[5] = NCI Yeast Anticancer Drug Screen. Data for the bub3 strain (AID 167); settings: S. cerevisiae bub3 mutant strain, at 50.0 µM, active compounds read high
Method in brief: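 Yeast carrying a defined mutation is treated with each compound, and growth is compared with that of vehicle-exposed cells to give inhibition.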

[6] = NCI Yeast Anticancer Drug Screen. Data for the mlh1 rad18 strain (AID 175); settings: S. cerevisiae mlh1 rad18 strain growth inhibition; at 50.0 µM; active compounds read high
Method in brief: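 Test agents were incubated with a yeast strain of defined genotype (DNA damage repair defect). Inhibition of growth was derived by comparison with vehicle-exposed cultures.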

Measured: growth inhibition

Cc1nn(C(=S)S)c(C)c1N=Nc1ccc(O)cc1
inactive: [1] 9.3% | [2] 10.5% | [3] 16.9% | [4] -16.7% | [5] 5.35% | [6] 18.6%

C=C(Cl)C(Br)(CCl)CCC(Cl)C(C)C (configuration not stated) (tested in a mixture with another compound)
active: [1] 85% | [2] 86.3% | [3] 91% | [4] 91.5% | [5] 90.7% | [6] 73.8%

c1ccc(CC(c2cccc3ccccc23)N2CCOCC2)cc1 (configuration not stated)
inactive: [1] 22.2% | [2] 23.9% | [3] 39.7% | [4] -7.55% | [5] 30% | [6] 23.2%

CC(C)NC1(N(C)C)N=C(N(C)C)N=C(N(C)C)O1 (configuration not stated)
inactive: [1] -3.65% | [2] -2.7% | [3] 2.75% | [4] 27% | [5] 9.5% | [6] -1.25%

Cc1nc2cnc(N)nc2nc1C
inactive: [1] -6.85% | [2] -16.9% | [3] -3.65% | [4] -40.4% | [5] 0.8% | [6] 0.75%

COc1ccc2ccccc2c1C1/C(=N/O)CCc2ccccc21 (configuration not stated)
inactive: [1] 30.4% | [2] 15.2% | [3] 12.2% | [4] -37.3% | [5] 10.6% | [6] 14.7%

O=C1C=CC(c2ccccc2)(c2ccccc2)O1
inactive: [1] -32.7% | [2] -10.8% | [3] -15.3% | [4] -22.4% | [5] -8.35% | [6] -7.1%

CC(=O)C(c1ccccc1)N(CCO)Cc1ccccc1 (configuration not stated)
inactive: [1] 8.15% | [2] -6% | [3] -5.9% | [4] 28.6% | [5] 7.45% | [6] 1.8%

CCC(C)Nc1ncnc2c1cnn2C (configuration not stated)
inactive: [1] -14.2% | [2] -27.9% | [3] -16.8% | [4] -32.5% | [5] -25.4% | [6] -10.9%

CCOC(=O)c1ccc(NC(=O)Sc2ccccc2C)cc1
inactive: [1] 5.55% | [2] 12.9% | [3] 11.3% | [4] 7.5% | [5] 28% | [6] 13.6%

CCN(CC)c1ccc(/C=C(\C#N)C(N)=S)cc1
inactive: [1] 35.4% | [2] 23.6% | [3] 45.2% | [4] 0.85% | [5] 15.6% | [6] 16.5%

C/C(Cl)=N\OC(=O)Nc1ccc([N+](=O)[O-])cc1
inactive: [1] 34.2% | [4] 66.8% | [6] 43.4%
active: [2] 80.2% | [3] 85.8% | [5] 87.2%

CC(=Nc1ccc(C)cc1N)c1c(O)cc(C)oc1=O
inactive: [1] -8.75% | [2] -7.5% | [3] -11.4% | [4] -32.6% | [5] 1.3% | [6] -5.85%

CC1(n2nc(-c3ccccc3)n(-c3ccccc3)c2=O)CSC1
inactive: [1] -8.4% | [2] -22.9% | [3] -31.1% | [4] -15.9% | [5] -15.8% | [6] -7.1%

CC1CCC2C(C(=O)O[C@H]3C4C=CO[C@@H](OC5OC(CO)C(O)C(O)C5O)C4[C@@]4(CO)O[C@@H]34)=CO[C@@H](OC3OC(CO)C(O)C(O)C3O)C12 (some centres not stated)
inactive: [1] -12.3% | [2] -32.5% | [3] -18.6% | [4] 4.2% | [5] -12.8% | [6] -11.4%

CN(C)c1cc[n+](-c2c([O-])c3ccccc3n(-c3ccccc3)c2=O)cc1
inactive: [1] 20.1% | [2] 6.1% | [3] 14.2% | [4] 12.7% | [5] 4.8% | [6] 21%

Cc1ccc(S(=O)(=O)NC2C(=O)c3ccccc3C(=O)C2n2cnc3ccccc32)cc1 (configuration not stated)
inactive: [1] 14.3% | [2] 1.8% | [3] -10.9% | [4] -16.9% | [5] -14.9% | [6] -28.8%

O=C(OCCCCCCCCOC(=O)c1ccc([N+](=O)[O-])cc1)c1ccc([N+](=O)[O-])cc1
inactive: [1] 14.6% | [2] 2.15% | [3] 12.2% | [4] 4.1% | [5] -5.4% | [6] 5.9%

N/C(=N\Cl)C(Cl)(Cl)Cl
inactive: [1] -17.9% | [2] -16.5% | [3] 6.25% | [4] -26.6% | [5] 2.1% | [6] -21.4%

O=C1C(Cl)=C(SCc2ccccc2)C(=O)c2ccccc21
active: [2] 72.7%
inactive: [1] 17.8% | [3] 48.2% | [4] -11.3% | [5] 61.9% | [6] 42.9%

C#C/C=C/CC1OC(C(Br)CC)CC(Br)C2CC1O2 (configuration not stated)
inactive: [1] 20.6% | [2] 16.8% | [3] 36.4% | [4] 24.4% | [5] 32% | [6] -18.2%

Fc1cccc(CSC(=S)Nc2ccc(Cl)c(C(F)(F)F)c2)c1
active: [1] 99.1% | [2] 99.5% | [3] 99.5% | [4] 99.2% | [5] 99.2% | [6] 99%

CCCCCCCCCCCCCCCc1cc(O)ccc1N=O
inactive: [1] -3.8% | [2] -16.5% | [3] -8.3% | [4] -3.45% | [5] -1.05% | [6] -11.7%

CC1C(=NO)C(C)C(c2ccccc2)N(N=O)C1c1ccccc1 (configuration not stated)
inactive: [1] -12.6% | [2] -20.5% | [3] -6.1% | [4] 3.25% | [5] 0.45% | [6] 26.4%

C=C1c2cc3c(cc2CC12Cc1cc4c(cc1C2=O)CCC4)CCC3 (configuration not stated)
inactive: [1] 20.2% | [2] 22% | [3] 11.3% | [4] 24.1% | [5] 46.8% | [6] 16%

Cc1ccc(-c2c(C#N)c(-c3ccccc3)c(C#N)c(=O)n2NS(=O)(=O)c2ccc(C)cc2)cc1
inactive: [1] 3.65% | [2] 28.1% | [3] 17.1% | [4] 18.7% | [5] 18.2% | [6] 23.3%

Fc1ccc(Nc2cc(F)cc(F)c2)cc1
inactive: [1] 22.7% | [2] 8.45% | [3] 17.4% | [4] 3.2% | [5] 10.6% | [6] 11.1%

Nc1ccccc1CN1C(=O)CCC1=O
inactive: [1] 0.25% | [2] -6.8% | [3] -12.4% | [4] -14.9% | [5] -10.1% | [6] -14.2%

N#CCCN(CCC#N)C(=O)Nc1cccc2ccccc12
inactive: [1] 10.2% | [2] -9.15% | [3] 5.7% | [4] 12.8% | [5] -2.25% | [6] -16.5%

CCN(CC)CCOc1ccc(/C=C(\C#N)c2ccc(OCCN(CC)CC)cc2)cc1
inactive: [1] 56.5% | [2] 28.6% | [3] 30.4% | [4] 56% | [5] 24.1% | [6] 18%

CCOC1(OCC)CS(=O)(=O)C1c1ccccc1 (configuration not stated)
inactive: [1] -1.2% | [2] -10.2% | [3] 1.95% | [4] -26.2% | [5] 12.6% | [6] -18.6%

C=CC(C)(C)c1c(OC(C)=O)cc2oc3c(OC(C)=O)c(OC(C)=O)cc(CC=C(C)C)c3c(=O)c2c1O
inactive: [1] 34% | [2] 12.3% | [3] 11.2% | [4] 7.35% | [5] -5.85% | [6] -0.55%

CCOC(=O)C1C(C)=CC(=O)CC1CC (configuration not stated)
inactive: [1] 24.3% | [2] -10.7% | [3] 14.8% | [4] -1.05% | [5] -3.85% | [6] 22.5%

CCOC(CN1CCCCC1)OCC
inactive: [1] -7.85% | [2] -7.6% | [3] 17.1% | [4] 8.7% | [5] -1.6% | [6] 6.65%

COc1cc(C)ccc1C(=O)C[n+]1ccc2ccccc2c1
inactive: [1] -41.3% | [2] -1.35% | [3] -25.9% | [4] -56.1% | [5] -1.55% | [6] -2.5%

COC1OC2COC(c3ccccc3)OC2C(OS(=O)(=O)c2ccc(Br)cc2)C1OS(=O)(=O)c1ccc(Br)cc1 (configuration not stated)
inactive: [1] -10.5% | [2] 13.7% | [3] -1.3% | [4] -14.7% | [5] -11.8% | [6] 21.6%

CC(C)C1C(O)C23CCC4C(C)(CO)CCCC4(C)C2CC13 (configuration not stated)
inactive: [1] -7.15% | [2] -6.85% | [3] -22.6% | [4] -15.4% | [5] -24.1% | [6] -8.75%
